Bioassay records (PubChem)
An excerpt weighted towards active compounds, which were near 0.9% of everything screened.
ugtP null kill: kills S. aureus RN4220 lacking UgtP | 330,000 tested, 0.54% active | growth inhibition, % (concentration not given with the values) | AID 1259309 | S. aureus RN4220 ugtP deletion, OD600 growth, 16 h; in the data active = growth inhibition above about 68%;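 also: plate controls were untreated wells for no effect and antibiotic for full effect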
RN4220 kill: S. aureus RN4220 growth inhibition; 330,000 tested, 0.33% active; AID 1259311; inhibition, % (concentration not given with the values); OD600, 16 h; in the data active = inhibition above about 85%;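 also: plate controls were untreated cells for no effect and reference antibiotic for full effect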
BioA inh: blocks M. tuberculosis BioA enzyme activity; purified M. tuberculosis BioA enzyme, plate reader; inhibition, % at 9.99 µM; 360,000 tested, 0.096% active; AID 602481; in the data active = inhibition above about 40%; inconclusive = no clear call, values can overlap the other calls
PfHsp40 yeast: rescue of PfHsp40-mediated yeast toxicity; S. cerevisiae expressing PfHsp40, growth rescue, ATP luminescence; growth rescue, % at 12.5 µM; 340,000 tested, 0.68% active; AID 504582; in the data active = growth rescue above about 28%, passing the limit was not always enough; inconclusive = no clear call, values can overlap the other calls;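 also: yeast W303a lacking pdr1 and pdr3 grown in galactose medium; growth measured after three days at 30 °C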
Mtb bLac sens: beta-lactam sensitization of Mtb H37Rv | M. tuberculosis H37Rv growth with meropenem, percent inhibition | inhibition, % at 25 µM | 330,000 tested, 0.27% active; call rule not given here;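 also: growth measured after seven days incubation then overnight dye step; 0% = bacteria only wells and 100% = bacteria with antibiotic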
The depositor's hits bear a star; ? = inconclusive; . = not tested or not shown; + = active, no number; ! = not active in a repeat.

SMILES	ugtP null kill	RN4220 kill	BioA inh	PfHsp40 yeast	Mtb bLac sens
CCN(CC)S(=O)(=O)c1ccc(NC(=O)c2ccc(NS(C)(=O)=O)cc2)cc1	-0.4	6.1	-1.8	0.3	1.5
O=C(NNC(=O)c1cc(F)c(F)cc1Cl)c1ccc(NS(=O)(=O)c2cccs2)cc1	-2.0	0.7	0.6	1.1	3.2
CCCOc1ccc(N2C(=O)CC(N3CCC(O)(c4cccc(C(F)(F)F)c4)CC3)C2=O)cc1 (stereo not given)	-5.0	-0.1	-1.7	28.4*	-9.8
CC(C)CCOc1cccc(OCC(=O)Nc2ccncc2)c1	0.1	3.3	0.9	105.0*	99.2
CC(=O)Oc1c(C)c(C)c2c(c1C)CC[C@@](C)(CCCC(C)CCCC(C)CCCC(C)C)O2 (stereo not given in full)	-1.2	7.4	.	.	.
COC(=O)c1c(NC(=S)NNS(=O)(=O)c2ccc(OC)cc2OC)sc2c1CCCCCC2	92.2*	-7.7	-3.3	0.3	-8.2
C/C(=N\NC(=O)COc1ccccc1-c1ccccc1)c1ccccn1	.	.	0.4	617.9*	87.9
Cc1cccc(OCCOC(=O)C2CCN(S(=O)(=O)c3cccs3)CC2)c1	2.5	1.7	-2.0	101.6*	3.5
Cc1cccc2c1NC(=O)/C2=C\C(=O)c1cccs1	97.6*	96.6*	-1.2	1.8	-1.4
Nc1nonc1C(=O)NCCN=Cc1cc(Cc2ccccc2)cc(Br)c1O	48.9	-8.5	.	701.6*	0.4
Cc1nnc(N=c2ssnc2Cl)o1	.	.	-0.1	362.3*	-6.8
CC(NC(=S)NCc1ccc(F)cc1)C12CC3CC(CC(C3)C1)C2 (stereo not given)	-18.8	-13.0	.	157.1*	8.2
O=C(CCC1CCCCC1)NCCN1C2=NCC(Cc3ccc(O)cc3)N2CC1Cc1ccc(O)cc1 (stereo not given)	-3.4	-0.8	.	.	.
Oc1ccc2ccccc2c1C=Nc1cc(C(F)(F)F)ccc1N1CCCC1	94.6*	-5.4	.	-0.6	5.0
CCC(=O)Nc1nc2ccccc2n1CCN1CCOCC1	3.0	7.7	-0.5	7.9	4.9
CC1NC(=O)C(CCC(N)=O)NC(=O)c2cc([N+](=O)[O-])cc(I)c2NCCC(C(N)=O)NC1=O (stereo not given)	4.2	3.6	.	.	.
O=c1c2ccc(Cl)cc2nc(-c2cccc(C(F)(F)F)c2)n1O	99.8*	95.9*	.	0.5	99.1
Cc1ccc(Sc2ccc(NC(=O)CCl)cc2)cc1C	-13.7	19.8	.	456.8*	95.5
CCN(CC)c1ccc(C=NNc2nc3ccccc3[nH]2)cc1	98.8*	97.3*	.	.	.
Cc1cnc(C(=O)Nc2ccc(-n3cnnn3)cc2)cn1	2.1	4.3	22.8	-1.5	1.7
COc1cc(-c2c(-c3ccc4c(c3)OCO4)noc2-c2ccsc2)ccc1F	86.9*	-5.7	0.4	?	5.4
Cc1ccc(C(C)NC(=O)c2cc(C)oc2C)cc1 (stereo not given)	-2.1	2.7	1.6	48.2*	-10.3
CN(C)[C@@H]1C(=O)C(C(N)=O)=C(O)[C@@]2(O)C(=O)C3=C(O)c4c(O)cccc4[C@@](C)(O)[C@H]3[C@H](O)[C@@H]12	.	.	-11.4	21.8	1.7
COC(=O)c1cccc2c1-c1ccccc1/C2=N/O	.	.	-2.1	331.5*	16.1
Cc1nn(-c2ccccc2)c2c1C(c1ccc(O)c(O)c1)N1C(=N2)C(Nc2ccccc2)=Nc2ccccc21 (stereo not given)	55.4	11.8	-4.6	0.0	100.1
SMILES	ugtP null kill	RN4220 kill	BioA inh	PfHsp40 yeast	Mtb bLac sens
O=Cc1ccc(Oc2cc(-c3ccccc3)nc(-c3ccccc3)n2)cc1	100.5*	69.1	-1.1	-0.3	9.1
Cc1cc(C)n(-c2nc(-c3ccccc3)cs2)n1	75.6	-0.4	-3.3	0.2	-0.1
CCCc1ccc(-c2csc(NC(=O)C3=COCCO3)n2)cc1	55.6	-2.8	-1.4	49.7*	2.0
CCCC(=O)NC(=S)Nc1ccc(N2CCN(C(=O)c3cccs3)CC2)cc1	+	96.6	-1.4	0.6	97.4
CC1=C(C)/C(=N\OS(=O)(=O)c2ccccc2)C=CC1=O	.	.	2.3	637.4*	100.0
COc1cc(C=NNC(=O)c2ccccc2)ccc1OS(=O)(=O)c1ccccc1	89.7*	-3.4	.	.	.
COC(=O)C1=C(c2ccc(OC(F)(F)F)cc2)CC2CCC1N2C(=O)NCc1cc(C)oc1C(F)(F)F (stereo not given)	1.3	-12.8	.	.	.
COc1ccc(-c2cc(=O)oc3c(C)c(O)c(CN(C)C)cc23)cc1	1.5	7.0	1.9	45.5*	1.2
CN(C)c1ccc(N2C(CC(=O)O)c3cc(C(F)(F)F)ccc3S2(=O)=O)cc1 (stereo not given)	3.9	4.9	.	.	.
COc1cccc(C2CN(c3ccc(F)cc3F)N=C2c2cccs2)c1OC (stereo not given)	88.0*	-14.1	-0.7	0.0	8.6
CC(C)CC(NP(=O)(O)OC1OC(C)C(O)C(O)C1O)C(=O)NC(Cc1c[nH]c2ccccc12)C(=O)O (stereo not given)	0.0	3.2	.	.	.
COc1ccc(CCN(C(=S)Nc2ccccc2)C2CC(=O)N(c3ccccc3)C2=O)cc1 (stereo not given)	-21.6	-3.5	-0.1	0.2	0.4
O=[N+]([O-])c1cc(Cl)c2cccnc2c1O	99.8*	98.9*	.	142.3*	30.0
COc1ccc(-c2c(C#Cc3ccc(N(C)C)cc3)c3ccccc3n2C)cc1	.	.	-0.8	-0.4	49.2
CCc1nc(SCc2cccnc2)c2c(=O)n(C)c(=O)n(C)c2n1	.	.	1.4	0.6	-2.6
CC1CN(C(C)CO)C(=O)c2cccc(NC(=O)C3CC3)c2OC1CN(C)Cc1ccc(Oc2ccccc2)cc1 (stereo not given)	-18.7	1.7	.	.	.
CC1(C)NC(=O)C2CCCN21 (stereo not given)	-4.7	3.4	.	.	.
COc1ccc(/C=C/C(=O)NCC2COc3ccccc3O2)c(OC)c1 (stereo not given)	98.7*	-4.8	-0.3	-0.6	-4.3
C[C@H]1c2cccc(O)c2C(O)=C2C(=O)[C@]3(O)C(O)=C(C(N)=O)C(=O)[C@@H](N(C)C)[C@@H]3[C@@H](O)[C@@H]21	.	.	0.2	-0.4	98.7
C[C@@H](CN1CCC[C@H]1CN1C(N)=NC[C@@H]1Cc1ccccc1)N1C[C@@H](Cc2ccccc2)N(CCc2ccc(Cl)c(Cl)c2)C1=N	.	.	-0.3	5.2	100.0
COc1cc(C2OCC3C(c4ccc5c(c4)OCO5)OCC23)ccc1O (stereo not given)	-6.6	8.1	.	.	.
Cc1occc(=O)c1OC(=O)Nc1ccc(Cl)c(Cl)c1	98.7*	99.5*	.	2.8	79.4
O=S1(=O)C=C(Sc2nc3cc(Cl)ccc3o2)c2ccccc21	90.6*	42.4	-2.8	1.0	99.9
COc1ccc(NC(C)=C2C(=O)C(=O)N(CCO)C2c2ccc([N+](=O)[O-])cc2)cc1 (stereo not given)	-0.5	5.4	.	.	.
COc1ccc(CN(CC(O)COCc2ccccc2)S(=O)(=O)c2ccccc2Br)cc1OC (stereo not given)	-11.2	7.5	-0.3	0.0	.
Cc1nc2c([N+](=O)[O-])c(C)c(C)cc2[nH]1	2.0	10.7	.	.	-4.8
C[C@@]12C(=O)N(CC3CCCO3)CC(=O)N1C1c3ccccc3OCC1C2c1ccccc1 (stereo not given in full)	-14.2	3.9	.	.	.
O=[N+]([O-])c1cc([N+](=O)[O-])c2cccnc2c1Oc1ccccc1O	1.7	17.8	-0.5	0.1	1.5
Cc1cc(C)n(-c2nc(-c3cccc(Cl)c3)cs2)n1	88.4*	-0.1	-1.2	-0.1	97.6
O=C(NC1CC1)c1ccccc1	.	.	-1.1	.	.
